Compounds without any hit were thinned out: in the full panel of roughly 83,000, 20% have a hit.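 A percent growth of 40 corresponds to 60% growth inhibition; 0 means no net growth; -100 means all cells died. Active threshold: below 10.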 Unmarked numbers belong to inactive results. The source made the active and inactive calls.

Among the test systems are HCT-15 colon; SNB-75 CNS; SNB-19 CNS; U251 CNS; PC-3 prostate; UACC-62 melanoma; LOX IMVI melanoma; SK-MEL-28 melanoma; SN12C renal; UO-31 renal; ACHN renal; CAKI-1 renal; A498 renal; CCRF-CEM leukemia; MOLT-4 leukemia; SK-MEL-5 melanoma; EKVX NSCLC; TK-10 renal; SK-MEL-2 melanoma.
Holding throughout (assay): NCI-60 one-dose screen, 48 h (100 = growth as untreated, 0 = no growth, -100 = all killed)
Common to all, as to conditions: 10 µM unless noted

As for `COc1cc(/C=C/c2cc(/C=C/c3ccc(O)c(OC)c3)n(C(=O)c3ccc(Cl)cc3)n2)ccc1O`, the growth with HCT-15 colon is 14.1%; in the assay with SNB-75 CNS, -2.93% (active); with SNB-19 CNS, 45.6%; in the assay with U251 CNS, 16.8%; in the assay on PC-3 prostate, 4.59% (active); in the assay on UACC-62 melanoma, 22.5%. Further, the growth in the assay with LOX IMVI melanoma was 13.9%; in the assay on SK-MEL-28 melanoma, 19.5%; in the assay with SN12C renal it was 13.6%; in the assay on UO-31 renal it was 0.559% (active); in the assay with ACHN renal, 11.5%; in the assay on CAKI-1 renal, 17.9%. In addition, the growth with A498 renal was 7.49% (active); with CCRF-CEM leukemia, 0.628% (active); in the assay on MOLT-4 leukemia it was 5.8% (active).

In the case of `c1cc[n+](Cc2ccnc3ccccc23)cc1`, the growth in the assay on HCT-15 colon is 64.3%; with SNB-75 CNS it was 53.6%; in the assay with SNB-19 CNS, 103%; in the assay on PC-3 prostate, 80.8%; with SK-MEL-5 melanoma, 107%; in the assay on UACC-62 melanoma, 104%. Moreover, the growth was 90.8% with LOX IMVI melanoma; 104% in the assay with SK-MEL-28 melanoma; 102% in the assay with SN12C renal; 73.6% with UO-31 renal; 94.2% with ACHN renal; 91.1% in the assay on CAKI-1 renal. The growth was 109% in the assay on A498 renal and 108% with MOLT-4 leukemia.

Consider `CCCCOP(=O)(OCCCC)C(C(=O)OCC)C(CC(=O)OCC)C(=O)OCC` (centres undefined), for which the growth in the assay with HCT-15 colon was 86.4%; with SNB-75 CNS it was 59.9%; in the assay on SNB-19 CNS it was 100%; with PC-3 prostate, 88.6%; in the assay on SK-MEL-5 melanoma, 109%; in the assay with UACC-62 melanoma, 105%. Moreover, the growth is 109% with LOX IMVI melanoma; 104% with SK-MEL-28 melanoma; 100% with SN12C renal; 91.9% with UO-31 renal; 93.2% in the assay on ACHN renal; 109% in the assay with MOLT-4 leukemia.

On to `O=C(/C=C/c1cccc(O)c1)c1cccc(-n2cc(-c3ccccc3)[nH]c2=O)c1`, for which the growth in the assay on HCT-15 colon was -18.9% (active); with SNB-75 CNS, 41.2%; in the assay on SNB-19 CNS, 50%; in the assay with U251 CNS, -77% (active); in the assay with LOX IMVI melanoma, -69.5% (active); in the assay on SK-MEL-28 melanoma, 30.8%. Moreover, the growth was 66.8% in the assay on EKVX NSCLC; -12.9% (active) in the assay on SN12C renal; -73.5% (active) in the assay with UO-31 renal; 12.4% in the assay on TK-10 renal; -75.8% (active) with ACHN renal; 8.38% (active) in the assay on CAKI-1 renal. For the same molecule, the growth is 90.6% in the assay with A498 renal, -3.86% (active) in the assay with CCRF-CEM leukemia and -7.37% (active) with MOLT-4 leukemia.

`COC(=O)c1cc2oc(/C=N\NC(=O)c3cc4oc(C)c(C)c4[nH]3)cc2[nH]1`: the growth is 108% in the assay on HCT-15 colon; 112% in the assay on SNB-75 CNS; 102% in the assay on SNB-19 CNS; 100% in the assay with U251 CNS; 72% in the assay with PC-3 prostate; 108% in the assay with SK-MEL-5 melanoma. Also, the growth is 115% in the assay on UACC-62 melanoma; 107% in the assay with LOX IMVI melanoma; 109% in the assay on SK-MEL-2 melanoma; 91.6% in the assay with EKVX NSCLC; 120% with SN12C renal; 94.7% with UO-31 renal. The growth in the assay with TK-10 renal is 132%; with ACHN renal, 104%; in the assay with CAKI-1 renal, 80.5%; in the assay with A498 renal it was 115%; with CCRF-CEM leukemia it was 83.7%; in the assay with MOLT-4 leukemia, 82.1%.

For `COc1ccc(C(=O)/C=C/c2ccc(C)cc2)cc1OC`, the growth in the assay with HCT-15 colon was 46.9%; in the assay with SNB-75 CNS, 64.9%; with SNB-19 CNS it was 70.3%; in the assay with PC-3 prostate, 51%; in the assay on SK-MEL-5 melanoma, 74%; with UACC-62 melanoma it was 68.1%. Besides, the growth in the assay with LOX IMVI melanoma was 48.6%; in the assay on SK-MEL-28 melanoma, 87.4%; in the assay on EKVX NSCLC, 93%; in the assay on SN12C renal, 75.7%; with UO-31 renal it was -12% (active); in the assay on TK-10 renal, 114%. Also, the growth with ACHN renal is 86.2%; in the assay on A498 renal, 80.7%; with CCRF-CEM leukemia, 23.4%; with MOLT-4 leukemia, 52.1%.

Regarding `COc1cc(-c2nnc(-c3nc(-c4cc(OC)c(OC)c(OC)c4)n4ccccc34)o2)ccc1N`, the growth with HCT-15 colon was 64.5%; in the assay on SNB-75 CNS, 75%; in the assay with SNB-19 CNS, 77.7%; in the assay on U251 CNS, 64.2%; with PC-3 prostate, 69%; with UACC-62 melanoma, 60.9%. Besides, the growth is 56.3% in the assay with LOX IMVI melanoma; 8.84% (active) in the assay on EKVX NSCLC; 50.4% in the assay on SN12C renal; 38.6% in the assay on UO-31 renal; 62.2% in the assay with ACHN renal; 59.3% with CAKI-1 renal. Besides, the growth with A498 renal was 98.8%; with CCRF-CEM leukemia it was 43%; with MOLT-4 leukemia, 64.6%.

`O=C(Nc1ccccc1S)c1ccccc1`: the growth in the assay with HCT-15 colon is 108%; in the assay with SNB-75 CNS, 81.7%; in the assay on SNB-19 CNS it was 100%; with U251 CNS, 94.8%; in the assay with PC-3 prostate it was 88.5%; in the assay on SK-MEL-5 melanoma, 114%. For the same molecule, the growth in the assay with UACC-62 melanoma was 86.6%; in the assay with LOX IMVI melanoma, 84.9%; in the assay with SK-MEL-28 melanoma, 112%; in the assay with EKVX NSCLC, 94.6%; in the assay on SN12C renal, 95.2%; with UO-31 renal, 91.8%. The growth in the assay on ACHN renal is 104%; with A498 renal it was 86.5%; with CCRF-CEM leukemia, 106%; with MOLT-4 leukemia, 82%.

With `COc1cc(/C=C/c2cc(/C=C/c3ccc(O)c(OC)c3)n(C(=O)Cc3ccccc3)n2)ccc1O`, the growth in the assay on HCT-15 colon was 6.11% (active); with SNB-75 CNS it was 0.658% (active); with SNB-19 CNS, 7.03% (active); with U251 CNS, -2.58% (active); in the assay with PC-3 prostate it was 3.01% (active); in the assay with SK-MEL-5 melanoma it was -31.8% (active). For the same molecule, the growth in the assay on LOX IMVI melanoma was 5.18% (active); with SK-MEL-28 melanoma it was -4.66% (active); in the assay on SN12C renal it was 9.07% (active); in the assay with UO-31 renal, -9.97% (active); with ACHN renal, 5.4% (active); in the assay with CAKI-1 renal it was 20.9%. Also, the results for the growth with A498 renal, with CCRF-CEM leukemia and in the assay on MOLT-4 leukemia were -9.09% (active), 0.172% (active) and 1.08% (active), respectively.

For `COc1cc(/C(Cl)=C/C=C/C(=O)c2c(C)[n+]([O-])c3ccc(Cl)cc3[n+]2[O-])cc(OC)c1OC`, the growth in the assay with HCT-15 colon was 11.5%; with SNB-75 CNS, 19.8%; in the assay on SNB-19 CNS, 51.2%; with PC-3 prostate, 40%; in the assay with SK-MEL-5 melanoma it was 14.2%; with UACC-62 melanoma it was 21.2%. Also, the growth was -18.3% (active) in the assay with LOX IMVI melanoma; 33.5% in the assay with SK-MEL-28 melanoma; 28.5% with SK-MEL-2 melanoma; 89.3% in the assay on EKVX NSCLC; 31.9% in the assay on SN12C renal; 45.7% in the assay with UO-31 renal. For the same molecule, the growth was 71.6% with TK-10 renal; 26.9% in the assay with ACHN renal; 41.3% in the assay with CAKI-1 renal; 85.1% with A498 renal; 8.02% (active) in the assay with CCRF-CEM leukemia; 12.4% in the assay with MOLT-4 leukemia.

Values taken from PubChem BioAssay (NCI).
